The record followed here is ChEMBL document CHEMBL1157539, “Thousands of chemical starting points for antimalarial lead identification” (Nature, 2010).

One may read the Inhibition as the drop in the measured response relative to a control, in per cent.

The test concerns Plasmodium falciparum. The experiment in a line: GSK_TCMDC: Inhibition of Plasmodium falciparum 3D7 in whole red blood cells, using parasite LDH activity as an index of growth. Test compounds present at 2uM. The format is functional.
The compound `CC(C)(C)c1ccc(CN2CCCCC(NC(=O)c3cc(-c4cccc(Cl)c4)cs3)C2)cc1.O=C(O)C(F)(F)F` (centres undefined) yielded an Inhibition of 96%.

`CN1CCN(c2nc(NCCc3ccc(O)cc3)nc(NCc3ccccc3-c3ccc(C(F)(F)F)cc3)n2)CC1` registered an Inhibition of 90%.

Consider `CCCc1ccc(S(=O)(=O)Nc2ccc3c(c2)CCC3)cc1`, for which the Inhibition was 96%.

Consider `Br.CCSc1ccccc1CON1C(=N)N=C(N)NC1(C)C`, for which the Inhibition worked out at 96%.

`COc1ccc(C2CCC(NCCCCNC(=O)c3ccc(NC(=O)c4ccc(Cl)cc4)cc3)CC2)cc1` (centres undefined) gave an Inhibition of 99%.

In the case of `Cc1ccc(C)c(CC(=O)N2CCC(n3c(C)nc4ccc(F)cc43)CC2)c1`, the Inhibition is 100%.

The compound `O=C(N[C@@H](CC1CCCCC1)C(=O)NC1CCCCC1)c1ccc(O)c(-c2cccc(C(F)(F)F)c2)c1` came in with an Inhibition of 100%.

The compound `COc1ccc(NC(=O)[C@H](Cc2ccccc2)Nc2cc(C)nc(Nc3ccccc3)n2)cc1.O=C(O)C(F)(F)F` came in with an Inhibition of 100%.

Consider `Cc1nn(-c2ccccc2)nc1C(=O)N(Cc1ccc(-c2ccc(CNCCc3ccc(S(C)(=O)=O)cc3)cn2)cc1)C(C)CN(C)C.O=C(O)C(F)(F)F` (centres undefined), for which the Inhibition is recorded as 100%.

`O=C(/C=C/c1ccccc1Cl)Nc1ccc(Br)c(OCCN2CCN(CCN3CCOCC3)CC2)c1.O=C(O)C(=O)O`: the Inhibition is listed as 98%.

`CC(C)c1ccc(NC(=O)Nc2ccc(CCNCCCc3ccccc3)cc2)cc1` gave an Inhibition of 100%.

`O=C(/C=C/c1ccc(Cl)c(Cl)c1)NCCCCCN1CCC(NC(=O)Nc2cccc(Cl)c2)CC1` registered an Inhibition of 100%.

`Cn1nccc1C(=O)NCCNCc1ccc(-c2ccc(-c3nc4cc(C(F)(F)F)ccc4[nH]3)s2)cc1.O=C(O)C(F)(F)F`: the Inhibition was 100%.

In turn, `COc1cc(NC(=O)Nc2ccnc3ccccc23)cc(OC)c1.Cl` showed an Inhibition of 98%.

Regarding `CCNc1cc(C)nc(Nc2ccc(NC(=O)C3CCCC3)cc2)n1`, the Inhibition is reported as 99%.

For the compound `O=C(N[C@@H](CC1CCCCC1)C(=O)NCc1cccc(C(F)(F)F)c1)c1ccc(O)c(-c2ccc(Cl)c(Cl)c2)c1`, the Inhibition is on record as 98%.

`COc1cc2nc(N3CCC(CNC(=O)c4ccc(-c5ccc(C(=O)N(C)C)cc5O)cc4)CC3)nc(N)c2cc1OC` registered an Inhibition of 100%.

In turn, `N#Cc1ccc(-c2ccc(C(=O)NC3CCN(CCN4CCC(c5cn(CCOC6CCCCO6)c6ccccc56)CC4)CC3)cc2)cc1` (centres undefined) had an Inhibition of 99%.

`CC(C)c1ccc(CN2CCC(NC(=O)c3ccc(-c4cccc(F)c4)s3)CC2)cc1.O=C(O)C(F)(F)F`: the Inhibition is on record as 83%.

`Cc1ccc(S(=O)(=O)N2CCN(C(=O)c3cc(-c4ccccc4)n[nH]3)CC2)cc1` displayed an Inhibition of 91%.

The compound `CCc1cn(CC(=O)N(CCOc2ccc(-c3ccc(C(F)(F)F)cc3)cc2)CCN(CC)CC)c(SCc2ccc(F)cc2)nc1=O` gave an Inhibition of 95%.

`CCNc1cc(C(=O)N[C@@H](Cc2ccccc2)[C@H](O)CNCc2cc(OC)cc(OC)c2)cc(N2CCCC2=O)c1.Cl` displayed an Inhibition of 100%.

`CCn1c(-c2nonc2N)nc2cnc(Oc3cccc(NC(=O)c4ccc(OCCN5CCCC5)cc4)c3)cc21` gave an Inhibition of 92%.

On to `CCCCN(CCCC)Cc1cc2ccccc2cc1O.Cl`, for which the Inhibition came out at 100%.

Compound `Cc1ccc(C)c(Cn2c(N3CCC(C(=O)NCc4cccs4)CC3)nc3ccccc32)c1` came in with an Inhibition of 89%.

With `CC(C)COc1ccc(Cl)cc1Cc1ccc(-c2nc3cc(F)c(F)cc3[nH]2)o1`, the Inhibition is reported as 95%.

For the compound `O=C(O)C(F)(F)F.c1ccc(CN2CCC(NCc3ccccc3-c3cccc(CNC4CCCC4)c3)CC2)cc1`, the Inhibition turned out to be 100%.

For `O=C(Cn1c(CCc2cccc(F)c2F)cc(=O)c2ccccc21)N(Cc1ccc(-c2ccc(C(F)(F)F)cc2)cc1)C1CCN(CCN2CCOCC2)CC1.O=C(O)C(O)C(O)C(=O)O`, the Inhibition amounted to 100%.

The compound `NC(=O)c1cnc2cc(-c3ccncc3)cc(Nc3ccc(NC(=O)C4CCCCC4)cc3)c2c1` registered an Inhibition of 98%.

`CCOc1ccc2[nH]c(C)cc(=NN=Cc3ccncc3)c2c1` had an Inhibition of 99%.

On to `COc1ccc2ncc(Cl)c(CCN3CC[C@@H](CNCc4cc5c(cn4)OCS5)C3)c2n1.Cl`, for which the Inhibition came to 99%.

For the compound `COCCNCc1cccc(-c2ccc3c(Nc4ccc(Oc5cccnc5)cc4)ccnc3c2)c1`, the Inhibition stood at 100%.

`CC(C)N1CCC(Oc2ccc(CN3CCN(C(c4ccccc4)c4ccc(Cl)cc4)CC3)cc2)CC1.Cl` (centres undefined): the Inhibition is reported as 97%.

`Cc1cc(NCCC(=O)NCCOc2ccccc2)nc(Nc2ccccc2)n1.O=C(O)C(F)(F)F`: the Inhibition worked out at 94%.

`CC(=O)Nc1ccc(COc2ccc(Nc3ccnc4cc(-c5ccccn5)ccc34)cc2)cc1.Cl` gave an Inhibition of 99%.

For the compound `O=C(NCCCCN1CCC(c2ccc3ccccc3c2O)CC1)c1ccc(NC(=O)c2ccc(Cl)cc2)cc1`, the Inhibition was found to be 100%.

The compound `COc1ccc(CNCCc2cccs2)cc1-c1ccc(S(=O)(=O)NCCN2CCCC2)cc1.O=C(O)C(F)(F)F` registered an Inhibition of 99%.

`Cc1cccc2nc(-c3cccc(-c4cccc(CNCc5ccccc5)c4)c3)[nH]c12.O=C(O)C(F)(F)F` showed an Inhibition of 100%.

Take `Cc1cnc(C(=O)Nc2ccc3c(c2)CCCN(Cc2c[nH]c4cnccc24)C3)cn1.O=CO`: the Inhibition is 92%.
